Out of some 350,000 compounds screened, about 7,000 (2%) were called active. This is one part of a sample in which actives are shown more often than they occur. Cut-off read from the data, not from the text of the source: active = activation above about 40%; inconclusive = no clear call, values can overlap the other calls; inactive = below that.
assay: Bmi1 luciferase reporter increase in mESCs, primary screen, esBAF inhibitor project, mouse ES cells, Bmi1 luciferase knock-in, single point (AID 602393); details: 24 h, at 12.5 µM, hits give high values, 100% = twice the neutral-well signal;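 note: 0% = median of the plate's neutral control wells and 100% = double that signal; a rise in the Bmi1 reporter signal indicates esBAF inhibition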

Reporter increase, inactive:
CN1[C@@H]2CN(C(=O)c3ccc(F)cc3)c3ccccc3[C@@H]2[C@@H]1CO 2.63%
CNC(=O)c1csc(-c2ccccc2)n1 13.5%
Cc1ccc(S(=O)(=O)N[C@@H]2CC[C@H](CCNC(=O)C3CCOCC3)O[C@@H]2CO)cc1 3.97%
C/C=C/c1ccc([C@H]2[C@@H](C#N)N(C(=O)CN3CCOCC3)[C@@H]2CO)cc1 -3.67%
CO[C@H]1CN(C)C(=O)c2cc(NC(=O)Nc3c(C)noc3C)ccc2OC[C@@H](C)N(CCC(F)(F)F)C[C@H]1C -21.9%
O=c1cc(Cn2nnc(-c3ccc(Cl)cc3)n2)nc2sccn12 7.92%
O=C(C[C@H]1CC[C@@H](NC(=O)Cc2cccnc2)[C@H](CO)O1)Nc1ccc(-c2ccccc2)cc1 -2.77%
O=C(NNC(=O)c1ccc2ccccc2c1)c1ccc(Cl)cc1 -2.35%
O=C(NCCN1CCCC1)[C@@H]1N[C@@H]2c3ccc(-c4ccccc4)c(=O)n3C[C@@H]2[C@H]1CO -5.2%
Cc1nc2cc(NCc3cccs3)ccc2n1C 35%
CCCNC(=O)[C@@H]1[C@@H](CO)[C@@H]2Cn3c(ccc(-c4cccc(OC)c4)c3=O)[C@H]1N2C(=O)NCCC 1.23%
O=C(CCc1ccccc1F)N1CCN(c2ccccc2)CC1 1.91%
CN1CCN(C(=O)C[C@@H]2CC[C@@H]3[C@H](COC[C@@H](O)CN3Cc3cccc(F)c3)O2)CC1 0.727%
C[C@H]1CN([C@@H](C)CO)S(=O)(=O)c2ccc(-c3ccncc3)cc2O[C@@H]1CN(C)C(=O)CC1CC1 -3.03%
CC(C)C#Cc1cnc2c(c1)C(=O)N([C@@H](C)CO)C[C@@H](C)[C@H](CN(C)C(=O)CCN1CCCCC1)O2 0.29%
Cc1cccc(CN(C)C[C@@H]2OCc3cn(nn3)CCCC(=O)N([C@@H](C)CO)C[C@H]2C)c1 -0.643%
COCC#Cc1cnc2c(c1)C(=O)N([C@H](C)CO)C[C@@H](C)[C@@H](CN(C)C(=O)Nc1cccc(F)c1)O2 -0.578%
COc1ccccc1C(=O)NC(=S)Nc1ccc(N2CCOCC2)cc1 25.5%
C[C@H](CO)N1C[C@H](C)[C@@H](CN(C)C(=O)c2ccncc2)Oc2cc(C3=CCCCC3)ccc2S1(=O)=O 2.87%
CN(c1ccc(O)cc1)c1nc(-c2cccnc2)cs1 33.5%
COc1ccccc1-c1c(C)nn2c(C)c(C(C)=O)cnc12 -4.24%
N#C[C@H]1[C@@H](c2ccc(C3=CCCCC3)cc2)[C@@H](CO)N1C(=O)NC1CCCCC1 7.57%
Cn1nnc2cc(C(=O)NCCC3=CCCCC3)ccc21 -7.14%
CN(c1ccc(C(=O)NCCC2=CCCCC2)cc1)S(C)(=O)=O -6.11%
CCCNC(=O)N1C[C@@H](O)COC[C@H]2O[C@H](CC(=O)N3CCC(Cc4ccccc4)CC3)CC[C@@H]21 8.61%
O=C(NCCCn1ccnc1)c1ccccc1F -2.18%
C[C@H](O)C#Cc1cnc2c(c1)C(=O)N([C@@H](C)CO)C[C@@H](C)[C@@H](CN(C)C(=O)Cc1ccccn1)O2 -2.01%
C[C@H](CO)N1C[C@H](C)[C@@H](CN(C)Cc2ccccc2)OCCCC[C@H](C)Oc2ccc(NC(=O)Cc3ccccc3)cc2C1=O 1.95%
O=C(C[C@H]1CC[C@H](NC(=O)c2ccncc2)[C@H](CO)O1)Nc1ccccc1 6.5%
Cn1c(SCC(=O)c2ccc(F)cc2)nnc1-c1ccccn1 39.1%
O=C(C[C@@H]1CC[C@@H]2[C@H](COC[C@@H](O)CN2Cc2cc(F)cc(F)c2)O1)NCc1cccc(F)c1 4.76%
Cc1ccc(C(=O)COC(=O)CCN2C(=O)C3C4CCC(C4)C3C2=O)cc1C (centres undefined) 0.309%

Reporter increase, active:
CCS(=O)(=O)n1nc(-c2ccc(OC)cc2)nc1SC 55.7%
Cc1ccc2nc(Nc3ccccc3)cc(C)c2c1 48.3%
O=C(/C=C/c1ccco1)Nc1ccc(Oc2ccccc2)cc1 78%
O=C1N=C(N2CCOCC2)S/C1=C\C=C/c1ccccc1 55.8%
CCOC(=O)c1cc(-c2sc(NC(=O)c3ccccc3)nc2C)n(-c2ccc(Br)cc2)n1 50.4%
COCC1CCN(C(=O)CCc2nnc(C3(c4ccc(Cl)cc4)CCC3)o2)C1 (centres undefined) 52%
O=C(c1cc(COc2c(F)cccc2F)on1)N1CCSCC1 53.1%

From PubChem BioAssay AID602393 (Broad Institute, 2012)
